From PubChem BioAssay (NCATS)
Inconclusive results are not listed. Active and inactive are the calls of the source. Unless noted, calls follow the shape of the dose curve; as a rule, active = well fitted curve in the direction sought with a large enough effect; inconclusive = small, poorly fitted or top-dose-only effect, or another doubt; inactive = no such curve, though single readings can be large; an effect the other way counts as inactive or inconclusive.

Assays:
[1] = qHTS for differential inhibitors of proliferation of Plasmodium falciparum line 7G8 (AID 1815);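 also: potency is read from the fitted curve at half-maximal effect; parasite growth measured after three days of incubation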
[2] = qHTS for differential inhibitors of proliferation of Plasmodium falciparum line W2 (AID 1883); conditions: Potency: Plasmodium falciparum W2 proliferation inhibition;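 also: potency is read from the fitted curve at half-maximal effect; parasites grown with compound for 72 h before lysis and staining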
[3] = Validation screen for small molecules that induce DNA re-replication in SW480 colon adenocarcinoma cells (AID 504364); also: 0% is about no effect
Summary of the method: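 SW480 cells seeded at 250 per well were exposed to compound or DMSO for 48 hr at 37 C, 5% CO2, then stained with Hoechst for 40 min. DNA content per nucleus was imaged (405 nm ex, 500-530 nm em).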

[4] = AP1 Signaling Pathway (AID 357; active = well fitted curve in either direction with a large enough effect, not every such curve was filed as active;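 also: ME-180 reporter cells stimulated with EGF at its EC50 level; % is scaled to controls: 0 for no effect and ±100 for the full control effect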); conditions: ME-180 AP-1-bla reporter, EGF-induced, beta-lactamase ratio, 5 h; at 7.69 µM (top of the series) unless noted
Summary of the method: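 In this screen, ME-180 cells in Opti-MEM with 0.5% dialyzed FBS received EC50 EGF and compound titrations for 5 h. AP-1 reporter beta-lactamase was detected via CCF4 ratio, giving AC50 for positive and negative modulators.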

[5] = biological target: Cytochrome P450 1A2 (Homo sapiens) (UniProt P05177); assay: p450-cyp1a2 (AID 410; calls by dose curve; also: potency is read from the fitted curve at half-maximal effect;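 as to activity change, negative = inhibition: -100% = full effect of reference inhibitor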)
Chain of Cytochrome P450 1A2 (Homo sapiens) (P05177 whole entry, looked up): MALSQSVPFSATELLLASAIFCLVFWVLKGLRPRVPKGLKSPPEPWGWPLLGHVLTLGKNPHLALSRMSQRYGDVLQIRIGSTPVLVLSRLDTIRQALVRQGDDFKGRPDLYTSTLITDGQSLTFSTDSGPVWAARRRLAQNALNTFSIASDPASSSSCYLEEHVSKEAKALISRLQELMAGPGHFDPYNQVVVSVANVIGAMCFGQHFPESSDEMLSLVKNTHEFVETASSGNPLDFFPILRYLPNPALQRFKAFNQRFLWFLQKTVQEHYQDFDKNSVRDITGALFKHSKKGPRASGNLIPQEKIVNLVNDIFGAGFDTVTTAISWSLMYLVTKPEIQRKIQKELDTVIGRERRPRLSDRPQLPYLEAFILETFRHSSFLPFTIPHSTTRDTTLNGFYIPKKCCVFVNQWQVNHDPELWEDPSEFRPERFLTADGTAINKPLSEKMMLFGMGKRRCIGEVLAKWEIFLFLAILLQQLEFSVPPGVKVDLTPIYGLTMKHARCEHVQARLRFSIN
Summary of the method: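 Human CYP1A2 (20nM) demethylated Luciferin-ME at its Km (100uM) in 100mM KPO4. After 10 min compound preincubation, NADPH regeneration ran the reaction 60 min at room temperature. Luciferin was read by luminescence, normalized to 57 uM furafylline.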

[6] = NFAT Signaling Pathway (AID 444; active = well fitted curve in either direction with a large enough effect, not every such curve was filed as active;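 also: carbachol stimulus at about its EC50 of 1 µM final; % is scaled to controls: 0 for no effect and ±100 for the full control effect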); conditions: Jurkat NFAT-bla M1, carbachol, beta-lactamase ratio, 5 h; at 7.69 µM (top of the series) unless noted
Summary of the method: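 Jurkat cells with NFAT-driven β-lactamase reporter and co-expressed M1 receptor, stimulated with carbachol (final 1 uM, ~EC50), compound titration, 5 h at 37 °C. CCF4 loaded 1 h at RT; 460/530 nm ratio gave %activity and AC50.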

[7] = Stat Signaling Pathway (AID 446; active = well fitted curve in either direction with a large enough effect, not every such curve was filed as active;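 also: ME-180 cervical cancer cells given 40 pM IL-6 alongside compound; SIE-controlled beta-lactamase reporter measured as 460/530 nm FRET emission ratio; % is scaled to controls: 0 for no effect and ±100 for the full control effect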); conditions: ME-180 SIE beta-lactamase reporter, IL-6 stimulated, 5 h; at 7.69 µM (top of the series) unless noted
Summary of the method: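 ME-180 SIE-bla cells; overnight plating; cpd + IL-6 40 pM, 5 h, 37 C; LiveBLAzer 2.5 h RT; 460/530 nm emission ratio. Normalized to 300 pM IL-6 and 125 nM JAK inhibitor controls.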

[8] = biological target: Guanine nucleotide-binding protein G(i) subunit alpha-1 (Homo sapiens) (UniProt P63096); assay: qHTS Assay for Inhibitors of RGS12 GoLoco Motif Activity (Green Fluorophore) (AID 879);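 also: 0% = labeled peptide with Gαi1 and full inhibition = labeled peptide alone without protein; negative values mean loss of peptide binding seen as reduced polarization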
Chain of Guanine nucleotide-binding protein G(i) subunit alpha-1 (Homo sapiens) (P63096 whole entry, looked up): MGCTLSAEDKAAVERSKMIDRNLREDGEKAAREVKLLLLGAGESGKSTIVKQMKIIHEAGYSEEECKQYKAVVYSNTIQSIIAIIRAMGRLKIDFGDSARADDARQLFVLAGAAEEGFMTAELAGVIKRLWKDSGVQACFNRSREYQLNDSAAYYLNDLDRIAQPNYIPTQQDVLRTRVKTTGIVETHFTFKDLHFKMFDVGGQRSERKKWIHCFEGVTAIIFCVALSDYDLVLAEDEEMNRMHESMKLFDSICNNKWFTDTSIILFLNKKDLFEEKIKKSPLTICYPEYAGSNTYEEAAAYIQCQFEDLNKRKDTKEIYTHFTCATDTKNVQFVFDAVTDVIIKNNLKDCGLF
Summary of the method: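 Fluorescence polarization assay: 50 nM Gαi1 with 10 nM FITC-labeled RGS12 GoLoco peptide in 10 mM Tris pH 7.5, 150 mM NaCl, 0.1 mM GDP, 0.05% NP40, 10 min at room temperature with compound.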

[9] = biological target: Muscarinic acetylcholine receptor M1 (Rattus norvegicus) (UniProt P08482); assay: qHTS Assay for Antagonists of Acetylcholine Muscarinic M1 Receptor: Measurement of IP-One Response (AID 944); also: nearly all actives have a fitted effect of over 75% in size
Chain of Muscarinic acetylcholine receptor M1 (Rattus norvegicus) (P08482 whole entry, looked up): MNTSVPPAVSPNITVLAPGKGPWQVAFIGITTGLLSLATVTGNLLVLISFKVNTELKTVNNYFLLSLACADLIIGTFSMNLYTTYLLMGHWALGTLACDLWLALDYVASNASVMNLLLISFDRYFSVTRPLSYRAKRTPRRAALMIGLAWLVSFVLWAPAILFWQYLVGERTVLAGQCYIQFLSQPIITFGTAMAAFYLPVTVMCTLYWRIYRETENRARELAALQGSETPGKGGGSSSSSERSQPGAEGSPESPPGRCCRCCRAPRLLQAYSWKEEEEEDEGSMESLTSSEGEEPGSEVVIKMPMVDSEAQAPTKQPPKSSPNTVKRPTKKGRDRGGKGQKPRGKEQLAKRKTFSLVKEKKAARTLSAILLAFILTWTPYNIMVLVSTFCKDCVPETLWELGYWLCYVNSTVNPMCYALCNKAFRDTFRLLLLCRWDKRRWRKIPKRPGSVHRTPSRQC
Summary of the method: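 CHO cells expressing rat M1 receptor, recovered overnight, were pre-incubated 10 min with compound, then stimulated 30 min with carbachol at EC80 (200 nM) in LiCl-containing buffer, pH 7.4. IP1 accumulation was read by HTRF (620/665 nm).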

[10] = biological target: Pyruvate kinase (Leishmania mexicana) (UniProt Q27686); assay: qHTS Validation Assay for Inhibitors of Leishmania Mexicana Pyruvate Kinase (AID 945);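 also: 0% = DMSO only neutral control wells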
Chain of Pyruvate kinase (Leishmania mexicana) (Q27686 2-499 E452W): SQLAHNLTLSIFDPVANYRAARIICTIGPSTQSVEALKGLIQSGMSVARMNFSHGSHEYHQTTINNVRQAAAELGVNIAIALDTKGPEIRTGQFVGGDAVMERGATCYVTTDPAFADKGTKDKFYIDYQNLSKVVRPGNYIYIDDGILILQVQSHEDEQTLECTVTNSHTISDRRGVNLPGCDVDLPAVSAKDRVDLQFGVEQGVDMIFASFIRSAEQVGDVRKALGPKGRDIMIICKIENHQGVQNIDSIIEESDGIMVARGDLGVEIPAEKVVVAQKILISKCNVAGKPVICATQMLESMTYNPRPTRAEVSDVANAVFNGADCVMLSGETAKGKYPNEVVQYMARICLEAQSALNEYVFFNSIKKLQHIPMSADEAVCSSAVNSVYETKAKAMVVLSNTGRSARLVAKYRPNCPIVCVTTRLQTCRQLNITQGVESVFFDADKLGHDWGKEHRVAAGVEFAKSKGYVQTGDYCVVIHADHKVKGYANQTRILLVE
Summary of the method: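 Luminescent ATP detection (PKLight) after a 1 h room-temperature reaction of 0.2 nM LmPYK E451W mutant with 0.5 mM PEP and 0.1 mM ADP at pH 7.2. Activity is normalized to DMSO-only control wells.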

[11] = biological target: Pyruvate kinase PKM (Homo sapiens) (UniProt P14618); assay: qHTS Assay for Activators of Human Muscle Pyruvate Kinase (AID 954; active = well fitted curve in the direction sought with a large enough effect, not every such curve was filed as active;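 also: 0% = uninhibited enzyme and -100% = no enzyme or full thiadiazolimine inhibition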)
Chain of Pyruvate kinase PKM (Homo sapiens) (P14618 whole entry, looked up): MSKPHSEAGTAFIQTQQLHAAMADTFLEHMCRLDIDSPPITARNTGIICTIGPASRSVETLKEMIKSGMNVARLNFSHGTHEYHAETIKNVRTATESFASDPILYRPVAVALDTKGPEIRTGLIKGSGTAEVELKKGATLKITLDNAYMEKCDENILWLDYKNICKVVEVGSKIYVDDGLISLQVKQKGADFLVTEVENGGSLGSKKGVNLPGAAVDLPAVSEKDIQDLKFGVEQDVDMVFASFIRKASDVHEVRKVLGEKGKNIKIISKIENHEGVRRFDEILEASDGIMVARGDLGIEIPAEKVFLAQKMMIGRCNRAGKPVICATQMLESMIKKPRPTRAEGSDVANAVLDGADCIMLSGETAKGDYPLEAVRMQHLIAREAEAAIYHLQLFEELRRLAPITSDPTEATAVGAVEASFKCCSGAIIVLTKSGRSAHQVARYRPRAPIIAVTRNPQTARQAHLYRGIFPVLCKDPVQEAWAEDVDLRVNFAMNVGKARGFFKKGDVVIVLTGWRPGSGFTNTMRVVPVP
Summary of the method: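 Luminescence from a luciferase ATP-detection/stop reagent reported PKM2 activity. Reactions contained 0.1 nM purified human enzyme, 0.5 mM PEP, 0.1 mM ADP and 7 mM MgCl2 at pH 7.2, run 1 h at RT.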

[12] = biological target: Alpha-galactosidase A (Homo sapiens) (UniProt P06280); assay: Counterscreen for Glucocerebrosidase Inhibitors: qHTS Assay for Human alpha-Galactosidase at pH 4.5 (AID 992); also: 0% is about no effect
Chain of Alpha-galactosidase A (Homo sapiens) (P06280 whole entry, looked up): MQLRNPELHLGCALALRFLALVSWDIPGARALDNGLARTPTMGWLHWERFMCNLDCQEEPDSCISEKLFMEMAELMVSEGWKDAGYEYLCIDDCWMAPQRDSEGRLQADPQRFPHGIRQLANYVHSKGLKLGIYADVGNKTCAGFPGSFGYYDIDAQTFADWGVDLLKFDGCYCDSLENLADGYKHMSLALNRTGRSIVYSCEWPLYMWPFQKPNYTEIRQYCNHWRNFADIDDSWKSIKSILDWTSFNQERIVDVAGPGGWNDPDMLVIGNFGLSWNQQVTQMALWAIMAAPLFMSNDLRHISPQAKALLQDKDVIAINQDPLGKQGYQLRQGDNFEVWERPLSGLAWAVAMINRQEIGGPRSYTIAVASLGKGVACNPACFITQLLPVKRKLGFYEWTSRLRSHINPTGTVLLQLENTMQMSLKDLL
Summary of the method: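 Enzyme at 2 nM final was combined with compound (0.7 nM to 77 uM) and 80 uM 4-methylumbelliferyl alpha-D-galactopyranoside in 50 mM citric acid, 0.005% Tween-20, pH 4.5. After 20 min at room temperature, fluorescence was read (Ex 365/Em 440 nm); AC50 came from Hill fits.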

[13] = biological target: alpha-glucosidase (Oryza sativa, rice) (UniProt Q653V4); assay: Counterscreen for Glucocerebrosidase Inhibitors: qHTS Assay for Rice alpha-Glucosidase at pH 5.0 (AID 997);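 also: 0% = full activity with enzyme and -100% = basal without enzyme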
Summary of the method: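 Rice alpha-glucosidase (4 nM final) with 400 uM 4-methylumbelliferyl-alpha-D-glucopyranoside in citrate buffer pH 5.0, 20 min at room temperature, stopped at pH 10; fluorescence 365/440 nm, compounds 0.7 nM–77 uM, AC50 from Hill fits.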

[14] = qHTS for differential inhibitors of proliferation of Plasmodium falciparum line GB4 (AID 1816); conditions: Potency: Plasmodium falciparum GB4 proliferation inhibition;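 also: parasite growth measured after 72 h incubation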; also: potency is read from the fitted curve at half-maximal effect;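 as to activity change, negative = inhibition: 0% = vehicle DMSO and -100% = reference inhibitor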
[15] = biological target: Calcium and integrin-binding protein 1 (Homo sapiens) (UniProt Q99828); assay: Confirmatory qHTS for Identification of Calcium Integrin Binding Protein 1 (CIB1) Competitor (AID 1508617); also: % is scaled to controls: 0 for no effect and ±100 for the full control effect; nearly all actives have a fitted effect of over 65% in size
Chain of Calcium and integrin-binding protein 1 (Homo sapiens) (Q99828 whole entry, looked up): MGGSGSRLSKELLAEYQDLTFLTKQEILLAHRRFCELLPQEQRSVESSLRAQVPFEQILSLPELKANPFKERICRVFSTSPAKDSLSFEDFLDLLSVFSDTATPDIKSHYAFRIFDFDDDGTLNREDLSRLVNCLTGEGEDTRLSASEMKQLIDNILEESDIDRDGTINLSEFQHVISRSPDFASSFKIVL
Summary of the method: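 Fluorescence polarization competition: CIB1-GST (1 uM final) in 5 mM HEPES pH 7.4, 125 mM NaCl, 5 mM CaCl2, 0.01% Tween20 preincubated 15 min RT with compound (up to 114 uM), then FITC-alphaIIb peptide (100 nM) added, 15 min RT.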

[16] = biological target: 3',5'-cyclic-AMP phosphodiesterase 4B (Homo sapiens) (UniProt Q07343); assay: qHTS Assay for Inhibitors of PDE-IV (AID 607; active = well fitted activation curve with a large enough effect in the main read-out, with a control signal flat, not every such curve was filed as active; also: potency is read from the fitted curve at half-maximal effect)
Chain of 3',5'-cyclic-AMP phosphodiesterase 4B (Homo sapiens) (Q07343 whole entry, looked up): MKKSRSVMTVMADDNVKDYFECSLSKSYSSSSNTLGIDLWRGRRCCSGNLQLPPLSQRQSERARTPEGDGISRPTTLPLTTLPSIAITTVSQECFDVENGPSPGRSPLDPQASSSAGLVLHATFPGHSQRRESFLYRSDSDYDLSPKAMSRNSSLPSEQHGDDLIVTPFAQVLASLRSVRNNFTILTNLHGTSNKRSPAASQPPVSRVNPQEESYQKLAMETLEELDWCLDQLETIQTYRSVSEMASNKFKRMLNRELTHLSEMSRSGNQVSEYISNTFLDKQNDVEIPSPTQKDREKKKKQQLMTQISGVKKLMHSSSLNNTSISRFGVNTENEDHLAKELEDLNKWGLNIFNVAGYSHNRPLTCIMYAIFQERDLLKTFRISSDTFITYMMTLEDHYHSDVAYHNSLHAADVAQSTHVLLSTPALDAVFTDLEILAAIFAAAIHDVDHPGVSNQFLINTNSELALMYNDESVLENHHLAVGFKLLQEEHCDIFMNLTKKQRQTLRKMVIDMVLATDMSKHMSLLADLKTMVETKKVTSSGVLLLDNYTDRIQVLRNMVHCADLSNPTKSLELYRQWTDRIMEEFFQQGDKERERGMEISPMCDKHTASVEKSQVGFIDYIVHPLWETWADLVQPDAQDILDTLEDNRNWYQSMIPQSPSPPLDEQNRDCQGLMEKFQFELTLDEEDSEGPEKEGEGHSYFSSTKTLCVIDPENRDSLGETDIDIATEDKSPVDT
Summary of the method: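 ACTOne HEK293 cells carry a modified cAMP-gated CNG channel and express endogenous PDE4; plated 1000 cells/well, compounds up to 22.9 uM final. Membrane-potential dye fluorescence (ex 535/em 590) was read; parental cells received 10 uM forskolin + 100 uM RO 20-1724.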

[17] = qHTS profiling for inhibitors of Plasmodium falciparum proliferation (AID 504749); also: potency is read from the fitted curve at half-maximal effect; nearly all actives have a fitted effect of over 60% in size; conditions: P. falciparum in erythrocytes, SYBR Green DNA, 72 h
Summary of the method: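 Readout was DNA-dye fluorescence from lysed cultures, ex 485/em 535 nm. Parasitized red cells had grown 72 h with compound; data scaled between 0.29 uM artemisinin and DMSO wells and corrected using vehicle-only plates.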

[18] = qHTS Assay for Modulators of Human Peripheral Myelin Protein 22 (PMP22) Expression/Activity (AID 1967; active = well fitted curve in the direction sought with a large enough effect in the signal ratio; the % refers to the signal ratio;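 also: 0% = untreated cells and 100% end not stated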)
Summary of the method: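 Mouse MSC80 Schwann cells carrying Pmp22 promoter–green click beetle luciferase plus EF-alpha–red luciferase control, dosed 24 h at 37 °C. Dual-filter luminescence, overlap-corrected; %Activity from green/red ratio normalised to untreated cells, concentration-response curves fitted.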

[19] = biological target: Calcium and integrin-binding protein 1 (Homo sapiens) (UniProt Q99828); assay: Primary qHTS for Identification of Calcium Integrin Binding Protein 1 (CIB1) Competitor (AID 1508620);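 also: GST tagged CIB1 binding a fluorescein labelled alphaIIb integrin peptide tracer; top concentration of the series differs between compounds; % is scaled to controls: 0 for no effect and ±100 for the full control effect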
Summary of the method: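 Fluorescence polarization competition: GST-tagged CIB1 (1 uM final) preincubated with compound 15 min at room temperature, then FITC-labelled alphaIIb peptide (100 nM final) added. After 15 min at room temperature, polarization read at Ex 480/Em 540.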

CCCCC#Cc1nc(N)c2ncn([C@@H]3O[C@H](C(=O)NCC)[C@@H](O)[C@H]3O)c2n1
active: Potency [1] 7.94 µM | Potency [2] 11.2 µM
inactive: outcome [3]

COC(=O)c1c(-c2cc(OC)c(OC)c(OC)c2)c2ccc(OCc3ccccn3)cc2c(=O)n1-c1ccc(N)cc1
inactive: activity change, negative = inhibition [4] -16.9% [at 38 µM] | Potency [5] | activity change, negative = inhibition [6] 10.6% [at 38 µM] | activity, negative = inhibition [7] -8.64% [at 38 µM] | outcome [8] | Potency [9] | Potency [10] | outcome [11] | outcome [12] | outcome [13]
active: Potency [1] 0.891 µM | Potency [14] 2.82 µM | Potency [2] 2.24 µM

O=C1CCCC2=C1C1(CCOCC1)N=C(Nc1nc3ccccc3o1)N2
inactive: Potency [15]

CCn1c(=O)c2[nH]c(-c3ccccc3)nc2n(CC)c1=O
inactive: activity change, negative = inhibition [4] -2.19% [at 38 µM] | activity change, negative = inhibition [6] 15.8% [at 38 µM] | activity, negative = inhibition [7] 6.25% [at 38 µM] | outcome [8] | Potency [9] | Potency [10] | outcome [11] | outcome [12] | outcome [13] | Potency [14] | outcome [3]
active: Potency [5] 1 µM | Potency [16] 2 µM

CC(C)C[C@H]1C(=O)N2CCCC2[C@]2(O)O[C@](NC(=O)[C@@H]3C=C4c5cccc6[nH]c(Br)c(c56)C[C@H]4N(C)C3)(C(C)C)C(=O)N12 (stereo partly drawn)
active: Potency ([17]; parasite line A) 11.2 µM | Potency ([17]; parasite line B) 5.62 µM

CCCC(=O)NCCc1c2n(c3ccc(OC)cc13)Cc1ccccc1-2
inactive: activity change, negative = inhibition [4] -34.8% [at 38 µM] | activity change, negative = inhibition [6] -10.2% [at 38 µM] | Potency [16] | outcome [8] | Potency [9] | Potency [10] | outcome [11] | outcome [12] | outcome [13] | outcome [18]
active: Potency [5] 2.51 µM | Potency [1] 11.2 µM | Potency [2] 7.08 µM

CS(=O)(=O)c1ccc(C(=O)OCC(=O)N2CCC(Cc3ccccc3)CC2)cc1[N+](=O)[O-]
inactive: Potency [15]

NC[C@@H](O)c1ccc(O)c(O)c1
inactive: Potency [15] | Potency [19]
